Where “and” joins values, the source holds several entries; their conditions need not be identical. Equal entries are not always repeated. Screen size: about 360,000 compounds; about 8,200 (2.3%) were called active. The entries come from a sample that favours actives as a whole. Values without a mark were called inactive. Cut-off read from the data, not from the text of the source: active = inhibition above about 27%; inactive = the rest.

Consider 101 compounds from PubChem BioAssay AID588726 (The Scripps Research Institute Molecular Screening Center, 2011).

Fructose-bisphosphate aldolase (Mycobacterium tuberculosis (strain ATCC 25618 / H37Rv)), sequence (P9WQA3 whole entry, looked up): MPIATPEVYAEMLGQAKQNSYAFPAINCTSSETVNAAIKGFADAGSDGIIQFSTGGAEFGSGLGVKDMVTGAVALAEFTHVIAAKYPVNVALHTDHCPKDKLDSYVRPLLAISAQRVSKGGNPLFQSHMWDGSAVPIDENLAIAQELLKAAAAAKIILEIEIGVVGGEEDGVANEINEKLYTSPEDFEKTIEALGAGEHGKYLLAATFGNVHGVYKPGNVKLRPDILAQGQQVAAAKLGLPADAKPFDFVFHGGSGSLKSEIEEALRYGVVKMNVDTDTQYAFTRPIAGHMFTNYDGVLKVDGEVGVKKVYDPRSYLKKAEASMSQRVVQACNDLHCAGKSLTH

The assay concerns the target Fructose-bisphosphate aldolase (Mycobacterium tuberculosis (strain ATCC 25618 / H37Rv)) (UniProt P9WQA3). In words: M. tuberculosis aldolase activity blockers – biochemical, fluorescence, strain H37Rv, primary screen (AID 588726).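 Note: 0% = vehicle and 100% = reference inhibitor.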 Particulars: purified M. tuberculosis FBA, fluorescence read-out, at 1 µM, active compounds read high.
For the compound `CC(=O)N(C)c1ccc(NC(=O)Nc2cccc3ccccc23)cc1`, the inhibition was 6.26%.
In the case of `CC(C)CN1CCNC(=O)C1CC(=O)N(C)CC1CCOCC1` (stereo unspecified) it was 91.2% (active).
Turning to `C[C@H](NC(=O)c1ccccc1Cl)C(=O)OCCOc1cccc(Cl)c1`, the inhibition was 4.6%.
In the case of `CN(C)c1ccc(/C=N/NC(=O)c2ccc(Cn3cc(Br)cn3)o2)cc1` it was 0.83%; in that of `Cc1nc2ccc(NC(=O)C3CCCCC3)cc2s1`, 2.5%.
As for `COc1ccc(-c2ccc3c(c2)[C@@H]2C[C@H](N(C)S(=O)(=O)c4ccccc4)[C@H]([C@H](C)O)C(=O)N2CC3)cc1`, the inhibition is 4.15%.
In the case of `CCc1nc2ccc(C(=O)N3CCN(c4cccc(Cl)c4)CC3)cc2nc1CC` it was -5.44%.
Under `COc1ccc(N2CCN(C(=S)Nc3ccc(S(N)(=O)=O)cc3)CC2)cc1` stands -1.46%; under `CN(C)c1ccnc(Nc2ccc(F)cc2)c1C#N`, -3.67%.
Under `Cc1cccn2c(=O)c3cc(C(=O)NCC4CCCO4)c(=N)n(Cc4ccc(F)cc4)c3nc12` (stereo unspecified) stands 186% (active); under `Cc1ccc2nc(-c3ccc(Br)cc3)cn2c1`, 4.66%; under `O=C(CCS(=O)(=O)c1ccccc1Cl)Nc1ccc(S(=O)(=O)Nc2ncccn2)cc1`, -1.51%.
Turning to `COc1ccccc1C(=O)Nc1ccc(OCC(=O)N2CCCCC2)cc1`, the inhibition is 42.3% (active).
Take `COc1ccccc1CN1CC(C(=O)NCCc2cn[nH]c2)CCC1=O` (stereo unspecified): the inhibition is 3.36%.
In the case of `CCN(CC)S(=O)(=O)c1ccc(N2CC(C(=O)NCc3cccnc3)CC2=O)cc1` (stereo unspecified) it was 1.11%; in that of `COc1ccc(CCN2C(=O)CC(N3CCC(C(N)=O)CC3)C2=O)cc1OC` (stereo unspecified), -1.48%; in that of `O=C(CSc1nnc(-c2ccncc2)o1)NCc1ccc(Cl)cc1`, -1.06%.
Under `CSCC(=O)N1CCCC(C(=O)c2cc(F)ccc2F)C1` (stereo unspecified) stands -1.12%; under `COc1ccc(-n2cc(CNC3CCOCC3)c(-c3cccc(F)c3)n2)cc1`, 50.5% (active); under `COc1ccc(S(=O)(=O)Nc2ccc3oc(C)c(C(C)=O)c3c2)cc1`, 0.55%.
In the case of `Cc1cc(C)cc(Oc2nc3c(C)cccn3c(=O)c2/C=C(\C#N)C(=O)NC2CCS(=O)(=O)C2)c1` (stereo unspecified) it was 16.1%; in that of `CC(=O)NC(Cc1ccc(F)c(F)c1)C(=O)NC1CCN(C(=O)c2ccc(C)cc2)CC1` (stereo unspecified), -2.53%; in that of `COc1ccc(C(=O)N(CCN2CCOCC2)CC(=O)NC2CCCC2)cc1OC`, -0.65%.
Regarding `C=CCn1c(SCc2nnc(-c3ccccc3)o2)nnc1C(O)c1ccccc1` (stereo unspecified), the inhibition was 1.46%.
As to `CC1(C)Cc2cccc(OCC(=O)N3CCN(c4ccc([N+](=O)[O-])cc4)CC3)c2O1`, the inhibition was -5.39%.
Under `Cc1ccc(NC(=O)c2cccnc2C(=O)Nc2ccc(C)cc2)cc1` stands 4.35%; under `C=CCNc1nc(N)c(C(=C(C#N)C#N)c2ccccc2)s1`, 135% (active).
In the case of `CC(C)(C)c1ccc(C(=O)NCC(=O)OCN2C(=O)c3ccccc3C2=O)cc1` it was -0.24%; in that of `O=C(Nc1cccc(Cl)c1)Nc1ccccc1NS(=O)(=O)c1cccs1`, -6.91%; in that of `Cc1cccc(C(=O)NC(=S)N2CCN(c3ccc([N+](=O)[O-])cc3)CC2)c1`, -0.47%.
In the case of `COc1cc(OC)cc(-c2c(-c3cccs3)c3cc(-c4ccc(OC)nc4)ccc3n2C)c1` it was 1.28%; in that of `CC(=O)N1CC[n+]2c(-c3ccc([N+](=O)[O-])cc3)csc21`, -3.76%.
With `O=c1[nH]c(CN2CCOCC2)nc2scc(-c3ccccc3)c12`, the inhibition was -0.65%.
For `COC(=O)c1c(C)c(C)nc(N)c1C#N`, the inhibition is 82.5% (active).
In the case of `CCOC(=O)C1CCN(C(=O)COc2cccc3ccccc23)CC1` it was -4.37%; in that of `CC(CN1CCOCC1)c1ccccc1` (stereo unspecified), -0.87%.
Under `CN(C)CCCn1c(N)c(C#N)c2nc(C#N)c(C#N)nc21` stands 61.1% (active).
Consider `CCOCCCN(C)C1CCN(C(=O)c2oc3ccccc3c2NC(=O)Cc2cccc([N+](=O)[O-])c2)CC1`, for which the inhibition was -1.05%.
Under `CCCCn1c(N)c(N(Cc2ccccc2OC)C(=O)COc2cc(C)ccc2Cl)c(=O)[nH]c1=O` stands 1.47%.
Under `Cc1cc(NCc2ccco2)n2c(nc3ccccc32)c1C#N` stands 162% (active); under `O=S(=O)(c1ccc(Br)cc1)n1ccc2ccccc21`, -4.37%.
Under `COc1ccc(CCNC(=O)C(=O)NCC2OCCN2S(=O)(=O)c2ccc(OC)c(C)c2)cc1` (stereo unspecified) stands -0.91%; under `CCOCCCNC(=O)C(NC(=O)CNC(=O)c1ccccc1)c1ccc(C)cc1` (stereo unspecified), -3.14%.
With `CCOC(=O)c1cc(=O)c2ccc(OCc3ccccc3)cc2o1`, the inhibition was 2.55%.
For `Cc1ccc(NS(=O)(=O)c2c(C)[nH]c(C)c2C(=O)N2CCCCC2)c(C)c1`, the inhibition was 1.03%.
Regarding `Fc1cnc(N2CCOCC2)nc1NCc1ccccc1`, the inhibition was 15.4%.
In the case of `COc1ccc(CNC(=O)CN(C(=O)c2csnn2)c2cnc3ccccc3c2)cc1` it was 3.6%; in that of `Cc1cc(OCc2cc(C(=O)O)oc2C)c2c3c(c(=O)oc2c1)CCCC3`, 107% (active); in that of `CCCc1cc(=O)oc2c(C)c(OCC(=O)Nc3ccccn3)ccc12`, 14.2%.
Consider `Cc1ccc(N2C(=O)CC(N3CCSCC3)C2=O)c(C)c1` (stereo unspecified), for which the inhibition was 3.11%.
In the case of `COc1ccccc1N(C)S(=O)(=O)c1ccc(C(=O)NC2CCCCCC2)cc1` it was 2.13%; in that of `Cc1ccccc1Cn1nc(C)c(NC(=O)C(F)(F)F)c1C`, -0.53%.
Under `CC(CN1CCOCC1)OC(=O)c1ccc(C(C)(C)C)cc1` (stereo unspecified) stands -5.4%; under `COc1cc(N2C(=O)CC3(CCCC3)CC2=O)cc(OC)c1OC`, 0.26%; under `COc1ccc2c(C)cc(SCC(=O)NCC3CCCO3)nc2c1` (stereo unspecified), 4.79%.
In the case of `Cc1ccc(S(=O)(=O)N2CCN(C(=O)COC(=O)c3c(C)cc(C)cc3C)CC2)c(C)c1` it was -1.2%; in that of `O=C(CN1CCN(S(=O)(=O)c2ccc(Cl)s2)CC1)N1CCCCC1`, 5.01%.
Consider `O=[N+]([O-])c1ccc2oc(-c3cccc(O)c3)nc2c1`, for which the inhibition is 0.6%.
Under `COc1ccc(C)cc1NC(=O)c1[nH]c(C)c(C(C)=O)c1C` stands 0.08%.
For the compound `COc1cccc(C(=O)Nc2ccc3nc4n(c(=O)c3c2)CCCCC4)c1`, the inhibition is 0.68%.
In the case of `Cc1cc(C(=O)OCC(=O)N2C(C)CCCC2C)c2ccccc2n1` (stereo unspecified) it was 6.33%.
Under `CCOC(=O)C1=C(N)N(c2ccc(C)cc2)C2=C(C(=O)CCC2)C1c1cccs1` (stereo unspecified) stands -1.49%.
`COC(=O)c1sc(N2CCN(Cc3ccccc3)CC2)nc1N`: the inhibition was 1.57%.
In the case of `CCCCc1nc(NCCN)c(C#N)c2c1CSC(C)(C)C2` it was 5.12%; in that of `Cc1ccc2[nH]c3c(=O)n(Cc4ccccn4)cnc3c2c1`, 29.9% (active).
In the case of `COc1ccc2nc(N3CCN(C(=O)c4ccc([N+](=O)[O-])o4)CC3)sc2c1` it was -2.42%; in that of `Cc1nc(-c2ccccc2)cn2c1nc1ccccc12`, 119% (active).
Under `CCOC(=O)CNC(=O)CN1C(=O)CCSc2ccccc21` stands 0.13%; under `CCOc1ccc(C(=O)Nc2c3c(nn2-c2ccccc2)CS(=O)(=O)C3)cc1`, 0.76%; under `CCN(CC)CCCNC(=O)c1cc2c(=O)[nH]c3ccc(C)cc3c2s1`, 99.9% (active).
Regarding `O=C(COc1ccc2oc3c(c2c1)CCCC3)Nc1ccccn1`, the inhibition was 1.77%.
As for `Cc1oc2c(C)c3oc(=O)c(CC(=O)N[C@@H](CC(C)C)C(=O)N[C@@H](Cc4ccccc4)C(=O)O)c(C)c3cc2c1C`, the inhibition was 14.5%.
Consider `CCOC(=O)c1oc2c(CN3CCN(C)CC3)c(O)ccc2c(=O)c1-c1ccc(Br)cc1`, for which the inhibition was -0.95%.
In the case of `COc1ccc(OC)c2[nH]c(=O)c(CCNC(=O)C(=O)c3c[nH]c4ccccc34)cc12` it was -5.42%.
In the case of `Cc1cc(=O)oc2c(C)c(OC(C)C(=O)NC3CCN(Cc4ccccc4)CC3)ccc12` (stereo unspecified) it was 14.6%; in that of `N#CC1=C(N)Oc2[nH]c(=S)[nH]c(=O)c2C12C(=O)Nc1ccccc12` (stereo unspecified), 126% (active); in that of `COC(=O)c1ccc(C2C(Oc3ccccc3C)C(=O)N2CCc2ccc(OC)c(OC)c2)cc1` (stereo unspecified), -0.68%.
Under `CCCc1cc(=O)oc2c(C)c(OC(C)C(=O)NCC(O)c3ccccc3)ccc12` (stereo unspecified) stands 18.1%; under `CNc1nc(-c2ccccc2)cc(-c2ccccc2)n1`, 29.2% (active); under `Cc1nc2nc(C)c(NS(=O)(=O)c3ccc(C(C)(C)C)cc3)c(=O)n2[nH]1`, 1.79%.
For the compound `Cc1ccc(S(=O)(=O)N2CCC(C)CC2)cc1C(=O)NCc1ccccn1`, the inhibition was 2.4%.
Regarding `CN(C)Cc1c(O)ccc2occ(C(O)c3ccccc3)c12` (stereo unspecified), the inhibition is 6.31%.
In the case of `CCN(CC)c1ccc2cc(C(=O)O)c(=O)oc2c1` it was 36.2% (active); in that of `COCC(=O)N(C)[C@H]1C[C@H]2c3cc(Oc4ccccc4C)ccc3CCN2C(=O)[C@H]1[C@H](C)O`, 0.95%.
In the case of `COC(=O)c1ccccc1NC(=O)C1CC(=O)N(c2ccc(OC)cc2)C1` (stereo unspecified) it was 2.12%; in that of `O=C(NNc1c2ccccc2nc2ccccc12)c1cc2ccccc2cc1O`, -10.4%; in that of `Cc1nc2ccccc2n1CC(O)c1ccccc1` (stereo unspecified), -0.66%.
In the case of `CCn1c(=O)cc(SCC(=O)NCCC2=CCCCC2)c2ccccc21` it was 6.21%; in that of `Cc1ccc(-c2nc(COC(=O)c3c(C)noc3C)cs2)cc1`, 1.63%.
As to `Cc1ccc(C(CNC(=O)Nc2cccc(C)c2)N2CCN(C)CC2)cc1` (stereo unspecified), the inhibition is 2.29%.
For the compound `Cc1ccc(-c2nn(-c3ccccc3)cc2/C=C/C(=O)Nc2cccc(S(N)(=O)=O)c2)cc1`, the inhibition was 2.47%.
`O=C(NCc1cccnc1)c1cc(S(=O)(=O)N2CCOCC2)c(Cl)cc1Cl`: the inhibition is -0.2%.
Under `S=c1[nH]cc(-c2ccc(Cl)cc2)n1-c1ccccc1` stands -0.17%.
In the case of `CCN(CC)c1ccc([N+](=O)[O-])cc1C(=O)O` it was -17.9%; in that of `C=CCn1c(P(C)(=O)O)nc2ccccc21`, 1.11% and 4.28%.
In the case of `O=C(NC1CCCC1)C1CC(=O)N(c2ccc(F)cc2)C1` (stereo unspecified) it was -3.06%; in that of `CCOc1ccc2nc(Nc3nc4ccc(NC(C)=O)cc4s3)sc2c1`, 44.8% (active); in that of `O=C(COc1ccc2c3c(c(=O)oc2c1)CCC3)NC1CCCCC1`, 14.8%.
As for `COCCCNC(=O)/C(C#N)=C/c1c(N2CCCCCC2)nc2ccccn2c1=O`, the inhibition was 74.5% (active).
In the case of `CCCCNc1nc2ccccc2nc1NS(=O)(=O)c1cccs1` it was 6.38%; in that of `CC(=O)NC(NC(=S)Nc1c(C)n(C)n(-c2ccccc2)c1=O)C(Cl)(Cl)Cl` (stereo unspecified), 4.91%.
